Test results taken from PubChem BioAssay (NCI).
About 79,000 compounds went through this panel and 15% of them were active in at least one assay; those are over-represented in the sample as a whole. The source made the active and inactive calls. Rule as the data show it: active = growth inhibition above about 70%; inactive = the rest.

How the values were obtained:
[1] = NCI Yeast Anticancer Drug Screen. Data for the rad50 strain (AID 155);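 also: 0% = growth of vehicle-only cultures of the same strain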; conditions: S. cerevisiae rad50 strain growth inhibition; at 50.0 µM; stronger effect = higher value
How it was run: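 DNA repair mutant yeast, compound exposure, growth read-out; inhibition is taken relative to vehicle.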

[2] = NCI Yeast Anticancer Drug Screen. Data for the mec2-1 strain (AID 157); conditions: S. cerevisiae mec2-1 strain, at 50.0 µM, stronger effect = higher value
How it was run: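 Each compound was tested on mec2-1 yeast, a strain altered in DNA damage repair or cell cycle control. Growth inhibition is reported relative to vehicle.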

[3] = NCI Yeast Anticancer Drug Screen. Data for the sgs1 mgt1 strain (AID 161);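 also: 0% = growth of cultures given vehicle only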; conditions: S. cerevisiae sgs1 mgt1 strain, at 50.0 µM, stronger effect = higher value
How it was run: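 Genetically altered yeast, compound exposure, growth inhibition relative to vehicle.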

[4] = NCI Yeast Anticancer Drug Screen. Data for the cln2 rad14 strain (AID 165);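 also: 0% = growth equal to vehicle treated cultures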; conditions: S. cerevisiae cln2 rad14 strain, at 50.0 µM, stronger effect = higher value
How it was run: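 Test compounds were added to cln2 rad14 yeast cultures; inhibition of growth was then determined by comparison with vehicle treatment.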

[5] = NCI Yeast Anticancer Drug Screen. Data for the bub3 strain (AID 167); conditions: S. cerevisiae bub3 mutant strain, at 50.0 µM, stronger effect = higher value
How it was run: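 In this screen, a yeast mutant lacking normal mitotic checkpoint function is challenged with compound. Relative growth versus vehicle gives the inhibition value.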

[6] = NCI Yeast Anticancer Drug Screen. Data for the mlh1 rad18 strain (AID 175); conditions: S. cerevisiae mlh1 rad18 strain growth inhibition; at 50.0 µM; stronger effect = higher value
How it was run: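 Inhibition values reflect reduced growth of mutant yeast versus vehicle-treated controls following compound exposure; the mutations affect DNA damage repair.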

Measured: growth inhibition

CCOC(=O)Cc1csc2[n+]1C(=O)/C(=C/c1cccc(OC)c1O)S2
inactive: [1] 45.1% | [2] 9.8% | [3] 53.4% | [4] -10.2% | [5] 13.3% | [6] 38.2%

CCOC(=O)CC(=O)c1ccc(Cl)cc1
inactive: [1] 15.1% | [2] 12.9% | [3] 11.4% | [4] 6.95% | [5] -12.8% | [6] -7.65%

N#Cc1ccccc1-c1ccccc1/C=C/C(=O)O
inactive: [1] -20.4% | [2] -5.9% | [3] -9.5% | [4] 11.8% | [5] -8% | [6] 12.4%

Nc1cc(Cl)ccc1N1C(=O)C=CC1=O
inactive: [1] -26.6% | [2] -14.8% | [3] 1.25% | [4] -6.25% | [5] -9.1% | [6] 18.6%

N=C(CC(=O)Nc1ccccn1)c1ccccc1
inactive: [1] 1.25% | [2] -28.7% | [3] -23.3% | [4] -32% | [5] -20.9% | [6] -16.6%

O=C(NC1c2ccccc2CCc2ccccc21)C(F)(F)F
inactive: [1] 27.7% | [2] -7.75% | [3] 14.5% | [4] 3.05% | [5] 15.3% | [6] 22.6%

OCC1CCCC(n2cnc3c(=S)nc[nH]c32)O1 (configuration not stated)
inactive: [1] -8.4% | [2] -21.8% | [3] -20.2% | [4] -10.7% | [5] -42.2% | [6] 6.4%

COC(=O)N/N=C/c1cccnc1
inactive: [1] 2.05% | [2] -6.6% | [3] -3.05% | [4] -72.2% | [5] 9.8% | [6] -26.8%

CS(=O)(=O)Oc1ncc(Cl)cc1Cl
inactive: [1] -15.4% | [2] 2% | [3] -1.85% | [4] 14.5% | [5] 1.35% | [6] -8.1%

FC(F)(F)C(F)(F)C(F)(F)c1n[nH]c(C(F)(F)C(F)(F)C(F)(F)F)n1
inactive: [1] 12.8% | [2] 15.1% | [3] 33.4% | [4] 2.95% | [5] 18.5% | [6] -0.1%

Cc1cc(=O)[nH]c(/N=C(/N)N(C)C)n1
inactive: [1] 4.15% | [2] -10.8% | [3] 3% | [4] 11.4% | [5] 8.2% | [6] 5.05%

CCCCCCCCCCCCCCCC(=O)Nc1ccn(C2OC(CO)C(O)C2O)c(=O)n1 (configuration not stated)
inactive: [1] -1.45% | [2] -19.9% | [3] 6.75% | [4] 10.1% | [5] -6.8% | [6] -14.7%

CCN(CC)CCCC(C)Nc1nncc2ccccc12 (configuration not stated)
inactive: [1] -19.2% | [2] -2.1% | [3] 2.55% | [4] -17.3% | [5] -1.3% | [6] -8.95%

Nc1cccc(N)n1
inactive: [1] 7.65% | [2] -12.2% | [3] -15.8% | [4] 5.7% | [5] -0.7% | [6] -14.6%

Nc1nc(Cl)c2nc(Cl)n(C3OC(CO)C(O)C3O)c2n1 (configuration not stated)
inactive: [1] -7.1% | [2] 1.75% | [3] -8.7% | [4] -16% | [5] 4.5% | [6] -4.25%

CC(C)=CCC1=C(OC2OC(CO)C(O)C(O)C2O)C(=O)c2ccccc2C1=O (configuration not stated)
inactive: [1] 15.2% | [2] 15.6% | [3] 11.2% | [4] 6.95% | [5] 6.55% | [6] 5.5%

COc1cc2nc(Sc3c([N+](=O)[O-])ncn3C)[nH]c2cc1OC
inactive: [1] -41.6% | [2] -33.3% | [3] -30% | [4] -23% | [5] -43.5% | [6] -46%

O=C(c1ccc(Cl)s1)C(Cl)C(Cl)c1ccc(Cl)s1 (configuration not stated)
inactive: [1] -20.5% | [2] -2.4% | [3] 1.2% | [4] -12.4% | [5] 29.6% | [6] -3.55%

c1ccc(-c2ccc3c(c2)NCCN3)cc1
inactive: [1] -3% | [2] 9.35% | [3] -13.6% | [4] -4.35% | [5] 7.25% | [6] 21.4%

Nc1cc2c(cc1Br)-c1ccc(Cl)cc1C2=O
inactive: [1] 1.2% | [2] 5% | [3] 7.3% | [4] -54.4% | [5] 0% | [6] -0.5%

CCOC(=O)C(C)C(=O)NCc1ccccc1 (configuration not stated)
inactive: [1] -4.55% | [2] -4.9% | [3] -6.8% | [4] -43.5% | [5] 9.35% | [6] 11.3%

CC(C)=CC(=O)OC1C2C(C)=CC(=O)C(O)C2(C)C2C3(O)OCC24C(CC(=O)OC14)C(C)C3O (configuration not stated)
active: [1] 91.6% | [2] 92.4% | [3] 91.5% | [4] 91% | [5] 90.8% | [6] 91.2%

CC(=O)Nc1ccc(I)cc1
inactive: [1] 40.7% | [2] 3.2% | [3] 15.2% | [4] -0.8% | [5] -7.65% | [6] 21.9%

CC1(C)CCCc2c(-c3ccccc3)cc3c4ccccc4cc[n+]3c21
inactive: [1] -8.5% | [2] -5.55% | [3] -14.6% | [4] -21.6% | [5] -5% | [6] -14.1%

CC(=O)Nc1ccc2c(Br)ccc3c2c1CC3
inactive: [1] 0.8% | [2] -1.55% | [3] 4.3% | [4] 0.6% | [5] 6.6% | [6] -4.45%

NNc1nnc(NN)c2ccccc12
inactive: [1] 1.75% | [2] -2.05% | [3] 0.8% | [4] 3.65% | [5] 4.45% | [6] 4.7%

COc1cc([C@@H]2OC[C@@H]3C(c4cc(OC)c5c(c4)OCO5)OC[C@@H]32)cc(OC)c1OC (some centres not stated)
inactive: [1] 23.8% | [2] -4.5% | [3] 26.6% | [4] 31.1% | [5] 4.3% | [6] -40.8%

COc1ccccc1Nc1nc(-c2ccc([N+](=O)[O-])o2)cs1
inactive: [2] 36.2% | [5] 44%
active: [1] 70.6% | [3] 87.1% | [4] 92.8% | [6] 92.3%

COc1nc2n[nH]nc2c(=O)n1C
inactive: [1] -5.75% | [2] -10.8% | [3] -13.1% | [4] 13.7% | [5] -5.1% | [6] -21.6%

O=C(Cc1cc2c(cc1[N+](=O)[O-])OCO2)c1c[nH]c2ccc(Br)cc12
inactive: [1] 6.45% | [2] -3.9% | [3] 19.6% | [4] 18.5% | [5] -2.2% | [6] 7.55%

COC(=O)C(=O)C1(c2ccccc2)CCCC(CN(C)C)=C1O (configuration not stated)
inactive: [1] 3.35% | [2] -0.15% | [3] 2.65% | [4] -4.95% | [5] -2.65% | [6] -12.7%

CCOC(=O)NC
inactive: [1] 14.4% | [2] 1.6% | [3] -19.6% | [4] 3.85% | [5] -1% | [6] 9.8%

Cc1cccc(N=C(Nc2cccc(C)n2)Nc2cccc(C)n2)n1
inactive: [1] 31.3% | [2] 15.8% | [3] 35.6% | [4] 36.9% | [5] 25.9% | [6] 31.1%

CCOC(=O)c1c(-c2ccc(OC)cc2)c(C#N)c(=S)n(C2OC(COC(C)=O)C(OC(C)=O)C(OC(C)=O)C2OC(C)=O)c1-c1ccccc1 (configuration not stated)
inactive: [1] -4.6% | [2] 0.05% | [3] -3.2% | [4] 21.6% | [5] 11.9% | [6] 13.4%

CC(=O)Nc1cc2cc(NC=C(C#N)C#N)ccc2oc1=O
inactive: [1] -1.8% | [2] -27.3% | [3] 14.1% | [4] 15.9% | [5] 18.3% | [6] -2.5%

OC(CNc1ncccn1)(c1ccccc1)c1ccccc1
inactive: [1] -0.25% | [2] -24.8% | [3] -0.7% | [4] 13% | [5] 8.8% | [6] -17.1%

COC(=O)C=Cc1ccc2nncnc2c1 (mixture of isomers)
inactive: [1] 24.1% | [2] 21.7% | [3] 8.15% | [4] 17.1% | [5] 36.4% | [6] -7.7%
